Most compounds without a hit are left out; they make up all but 2.7% or so of the library.
12-LOX inh: blocks human arachidonate 12S-lipoxygenase; actives 1.1% (n = 580,000); Potency, µM (titrated, usually from 108 µM), for the others: at the top dose activity change, negative = inhibition, most hits filed as inhibitors; P18054; AID 1671190; purified 12hLO, xylenol orange hydroperoxide absorbance; also: % is scaled to controls: 0 for no effect and ±100 for the full control effect
Target sequence (P18054 whole entry, looked up): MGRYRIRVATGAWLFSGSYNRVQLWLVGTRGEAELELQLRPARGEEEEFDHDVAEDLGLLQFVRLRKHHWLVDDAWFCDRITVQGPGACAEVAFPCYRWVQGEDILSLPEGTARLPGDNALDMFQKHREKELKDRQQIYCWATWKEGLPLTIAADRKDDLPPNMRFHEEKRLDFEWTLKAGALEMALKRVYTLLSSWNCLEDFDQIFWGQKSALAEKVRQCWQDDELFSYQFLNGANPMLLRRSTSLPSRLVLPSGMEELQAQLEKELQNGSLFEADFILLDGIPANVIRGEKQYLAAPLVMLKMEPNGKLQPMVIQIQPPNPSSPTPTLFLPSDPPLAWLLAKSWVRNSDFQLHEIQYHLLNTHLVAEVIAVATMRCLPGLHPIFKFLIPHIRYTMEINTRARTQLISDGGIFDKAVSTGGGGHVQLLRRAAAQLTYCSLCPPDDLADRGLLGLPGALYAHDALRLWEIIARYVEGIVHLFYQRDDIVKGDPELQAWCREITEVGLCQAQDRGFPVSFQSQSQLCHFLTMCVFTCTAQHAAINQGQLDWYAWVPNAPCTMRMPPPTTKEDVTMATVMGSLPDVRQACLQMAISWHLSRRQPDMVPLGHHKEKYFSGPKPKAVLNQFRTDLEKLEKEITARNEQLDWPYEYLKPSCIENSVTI
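Purified human 12hLO at 150 nM in 25 mM Hepes, 0.01% Triton X-100, pH 7.0, preincubated 15 min at room temperature with compound. Reaction started with 40 uM arachidonic acid, 30 min at room temperature. Hydroperoxide measured by Fe-xylenol orange, 573/405 nm absorbance ratio.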
HepG2 viability: kills HepG2 cells in TGF-b inhibitor counter-screen; HepG2 CAGA-GFP viability, ATP luminescence, 18 h; Potency, µM (highest dose often 46.1 µM), inactives show at the top dose activity change, negative = cytotoxicity, most hits filed as cytotoxic; AID 588856; actives 0.76% (n = 410,000)
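CellTiter-Glo luminescence gave cytotoxicity after 18 hours at 37 degrees C. The cells were HepG2 CAGA-GFP in 1% FBS DMEM, stimulated with 500 pg/mL TGF-beta after compound addition. %Activity was normalised to no-cell wells (complete cell-killing) and DMSO (no toxicity), and curves were fitted and classified.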
TGFb SMAD3 inh: TGF-b pathway inhibition; actives 1.2% (n = 410,000); HepG2 CAGA-GFP TGF-b/SMAD3 reporter, GFP fluorescence, 18 h; TGF-beta stimulated, 500 pg/mL final; Potency, µM (highest dose often 46.1 µM), for the others: top-dose activity, negative = inhibition, hits mostly inhibitors; also: % is scaled to controls: 0 for no effect and ±100 for the full control effect; nearly all actives have a fitted effect of over 65% in size
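First, reporter cells (HEPG2 CAGA-GFP) rested 2 h at 37 degrees C. Next, compounds were pinned in and TGF-beta added to 500 pg/mL final. After 18 h, GFP was imaged per cell and summed per well.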
ATXN2 expr inh: reduces ATXN2 reporter expression in HEK-293 cells; actives 0.72% (n = 360,000); Potency, µM (doses to about 57 µM), for inactives: top-dose activity change, negative = inhibition, hits mostly inhibitors; AID 1745845; HEK-293 ATXN2-luciferase reporter, luminescence, 24 h; also: % is scaled to controls: 0 for no effect and ±100 for the full control effect; nearly all actives have a fitted effect of over 55% in size
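ATXN2-luciferase reporter cells (luciferase flanked by upstream and downstream ATXN2 gene portions) were treated 24 h at 37 °C with compounds at up to 57 uM. SteadyGlo luminescence gave expression; GF-AFC fluorescence gave viability.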
ATXN viability: cell viability loss in ATXN counter-screen | Potency, µM (top dose mostly 56.7 µM), actives largely listed as cytotoxic | AID 651635 | S2 cells (HEK-293 line with an ATXN2-luciferase reporter) viability, CellTiter-Fluor protease fluorescence, 24 h | actives 0.49% (n = 400,000); also: nearly all actives have a fitted effect of over 40% in size
Active calls of the source: *; i = inactive; ? = inconclusive; · = no result given; ! = a repeat was not active; [ ] = dose if it differs, or a comment. Calls follow the shape of the dose curve; as a rule, active = well fitted curve in the direction sought with a large enough effect; inconclusive = small, poorly fitted or top-dose-only effect, or another doubt; inactive = no such curve, though single readings can be large; an effect the other way counts as inactive or inconclusive. Potency is read from the fitted curve at half-maximal effect.

SMILES	12-LOX inh	HepG2 viability	TGFb SMAD3 inh	ATXN2 expr inh	ATXN viability
COc1cc2c(cc1OCc1ccccc1)NC(=O)C21CCN(c2nc(C)cnc2C)CC1	1.2%	·	·	·	·
COC(=O)C1=C(c2cccc(OCc3ccccc3)c2)C[C@@H]2CC[C@H]1N2C(=O)NC1CCN(Cc2ccccc2)CC1	-22.8%	12.6µM*	?	?	·
CCOC(=O)[C@]12Cc3c(cc(OC)c(OC)c3OC)[C@H]1N(C)C(=O)c1ccccc12	91.5%	·	·	0.5%	?
CCC(CC)c1cc([C@H]2CN3CC[C@H]2C[C@@H]3CNC(=O)c2ccc(C)cc2)nc(-c2ccncc2)n1	6.1%	·	·	·	·
CC1=NOC2(CCN(CCC(C)C)C2)C1 (stereo not drawn)	59.9%[176 µM]	·	·	·	·
O=C(COc1ccccc1)N1CCN(C2CCCC2)CC1	?	-4.9%	-3.0%	6.7%	i
O=C(Nc1ccc(Br)cc1)c1cc(Br)cc(Br)c1O	39.8µM*	·	·	?	?
Cn1cccc1/C=C1/C(=O)NC(=O)N(Cc2ccc(F)cc2)C1=O	?	-22.1%	-3.1%	5.2%	i
COC(=O)C1=C(c2cccc(OCc3ccccc3)c2)C[C@@H]2CC[C@H]1N2C(=O)NCCCc1ccccc1	-6.9%	-7.1%	?	-31.9%	?
OCCN1CCN(CCCN2c3ccccc3Sc3ccc(C(F)(F)F)cc32)CC1	?	-65.8%	?	28.2µM*!	?
CCCN(CCC)c1c([N+](=O)[O-])cc(S(N)(=O)=O)cc1[N+](=O)[O-]	?	·	·	50.1µM*	50.1µM*
COC(=O)C1=C(c2ccc(F)cc2OCc2ccccc2)C[C@@H]2CC[C@H]1N2C(=O)NC1CCN(Cc2ccccc2)CC1	-3.8%	-32.1%	?	?	14.1µM*
CCOC(=O)[C@]12Cc3c(cc(OC)c(OC)c3OC)[C@H]1N(C(C)C)C(=O)c1cc(OC)ccc12	?	·	·	17.8µM*	14.1µM*
O=S(=O)(c1ccc(O)cc1)c1ccc(O)cc1	-11.0%	-27.3%	6.3%	3.6%	i
COc1cc(C2SCC(=O)Nc3[nH]ncc32)ccc1OCC(C)C (stereo not drawn)	-6.3%	·	·	·	·
COC1=C(C)C(=O)c2c(c(COC(N)=O)c3n2C[C@@H]2[C@@H]3N2C)C1=O (stereo partly drawn)	·	7.08µM*	4.47µM*	·	·
C[n+]1ccc(-c2ccncc2)cc1	12.6µM*	2.8%	18.5%	7.8%	i
c1csc(-c2ccc(-c3cccs3)s2)c1	-5.2%	·	·	·	·
Cn1cccc1/C=C1/C(=O)NC(=S)N(Cc2ccc(F)cc2)C1=O	10µM*	-12.3%	-7.7%	12.4%	i
O=C(CCl)c1ccc(Cl)cc1Cl	?	·	·	?	11.2µM*!
CN(C)P(=NC(=S)c1cccn1C)(N(C)C)N(C)C	39.8µM*	-25.0%	1.9%	-4.0%	i
CC1=C(O)C(=O)C=C2C1=CC=C1C2(C)CCC2(C)C3CC(C)(C(=O)O)CCC3(C)CCC12C (stereo not drawn)	4.47µM*	3.16µM*	2µM*	4.47µM*	5.62µM*
CCOC(=O)[C@]12Cc3cc(Cl)ccc3[C@H]1N(CC(=O)OC)C(=O)c1ccccc12	·	·	·	7.08µM*	7.94µM*
O=P1(Oc2ccccc2)CC=CC(COC(c2ccccc2)(c2ccccc2)c2ccccc2)O1 (stereo not drawn)	·	-19.3%	15.8µM*	·	·
COc1ccc(CCN(C)Cc2cc(C(C)(C)C)c(O)c(C(C)(C)C)c2)cc1OC	7.94µM*	·	·	·	·
SMILES	12-LOX inh	HepG2 viability	TGFb SMAD3 inh	ATXN2 expr inh	ATXN viability
CCOC(=O)[C@]12Cc3cc(OC)ccc3[C@H]1N(C(C)C)C(=O)c1cc(OC)ccc12	?	·	·	?	14.1µM*
O=C(Cc1ccccc1)N1CCN(C2CCCC2)CC1	0.891µM*	1.1%	2.1%	3.4%	i
O=C1NC(=S)NC(=O)C1c1ccccc1	31.6µM*	3.9%	-9.1%	2.4%	i
CCN(CCNc1ccc([N+](=O)[O-])c2cccnc12)S(=O)(=O)c1ccccc1	0.3%	-5.5%	-17.6%	4.1%	i
Oc1cc[c]([Hg][Cl])cc1	·	·	·	·	3.16µM*
N#CSCC(=O)N1c2ccccc2CCc2ccccc21	-5.2%	-21.7%	25.1µM*	?	?
COc1ccc(-n2nnnc2C(c2cccc(OC)c2OC)N2CCC(n3c(=O)[nH]c4ccccc43)CC2)cc1 (stereo not drawn)	2.2%	-14.3%	?	-35.8%	?
COC(=O)C1=C(c2ccc(Cl)c(C(F)(F)F)c2)C[C@@H]2CC[C@H]1N2C(=O)N1CCC(O)(c2ccc(Cl)cc2)CC1	-10.9%	-46.1%	14.1µM*	?	?
CN(Cc1cccc(-c2ccncc2)c1)C(=O)Oc1ccc([N+](=O)[O-])cc1	·	·	·	25.1µM*	31.6µM*
c1cncc(C2=NOC3(CCCN(CC4CCCCC4)C3)C2)c1 (stereo not drawn)	3.4%[6.33 µM]	·	·	·	·
CCOC(=O)[C@]12Cc3cc(Cl)ccc3[C@H]1N(C(C)C)C(=O)c1ccccc12	?	·	·	5.62µM*	6.31µM*
O=C(c1cn(Cc2ccccc2)c2ccccc12)N1CCC(C(=O)N2CCCCC2)CC1	39.2%	·	·	·	·
C#CCN(C)C[C@H]1CN2CC[C@H]1C[C@@H]2CNC(=O)NC(C)C	34.3%[176 µM]	·	·	·	·
COC(=O)C1=C(c2ccccc2OCc2ccccc2)C[C@@H]2CC[C@H]1N2C(=O)NC1CCN(Cc2ccccc2)CC1	?	-10.3%	?	?	?
O=c1[nH]c(=S)n(Cc2ccc(F)cc2)c(O)c1/C=N/N1CCCCCC1	35.5µM*	-2.4%	0.3%	-6.8%	i
COc1cccc(C(c2nnnn2-c2ccc3c(c2)OCCO3)N2CCC(n3c(=O)[nH]c4ccccc43)CC2)c1OC (stereo not drawn)	-1.1%	12.6µM*	?	15.8µM*	i
CN1CCCCC12Cc1ccccc1CN(C(=O)Cc1ccccc1)C2 (stereo not drawn)	10.1%[6.33 µM]	·	·	·	·
c1ccc(-c2ccncc2)cc1	2.0%	-26.8%	-23.5%	3.8%	i
O=C1NC(=O)C(=Cc2ccc(-c3cc(Cl)ccc3[N+](=O)[O-])o2)C(=O)N1	6.31µM*	2.9%	-5.2%	?	?
ClCCN(CCCl)c1ccc(-n2cnc3c(Cl)ncnc32)cc1	-1.0%	1.8%	4.1%	15.8µM*	·
CCCCc1c(C)nc(N2CCN(C)CC2)[nH]c1=O	28.3%	·	·	·	·
c1ccc(CN2C[C@H](c3ccc4c(c3)OCO4)[C@@H]3[C@H]2C2CCN3CC2)nc1	86.8%	·	·	·	·
CC1OC(OC2C=C3CCC4C(CCC5(C)C(c6ccc(=O)oc6)CCC45O)C3(C)CC2)C(O)C(OC2OC(CO)C(O)C(O)C2O)C1O (stereo not drawn)	0.7%	-53.9%	0.398µM*	0.0075µM*	?
